Tests used:
Experiment in all cases: DAPPL (digital affinity profiling via proximity ligation, sequencing); 10 mM Tris-HCl pH 7.5, 50 mM NaCl, 1 mM DTT, 4% glycerol, room temperature, 30 min; GST-TFs on glutathione beads, 16-mer random dsDNA library, 0.1% formaldehyde crosslink after washing; high values mean tight binding
FEV = molecular target: T1, FEV (Homo sapiens, UniProt Q99581 1-238); conditions: protein: recombinant; tags: N-terminal GST; dsDNA, one strand shown
T1 sequence: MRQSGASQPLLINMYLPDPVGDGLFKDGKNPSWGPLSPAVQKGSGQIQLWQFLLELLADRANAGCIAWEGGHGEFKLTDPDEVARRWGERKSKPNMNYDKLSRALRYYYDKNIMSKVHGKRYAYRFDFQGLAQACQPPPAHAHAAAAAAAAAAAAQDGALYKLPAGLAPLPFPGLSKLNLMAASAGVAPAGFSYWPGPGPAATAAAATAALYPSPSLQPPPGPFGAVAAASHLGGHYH
Procedure, shortened: (§1)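 Yeast served to express human transcription factors as GST fusions, which were then captured on glutathione beads and labelled with DNA barcodes. Pooled with a tag-only sample, they were incubated with 200 nmole of a 16-mer random double-stranded DNA library for 30 min at room temperature in Tris/NaCl/DTT/glycerol buffer, washed, crosslinked with 0.1% formaldehyde, ligated by proximity, amplified by PCR and sequenced. Dividing each hexamer's read frequency for a factor by its frequency for the tag-only sample gives the binding signal.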

ETV5 = ETV5 (Homo sapiens, UniProt P41161 1-510); conditions: protein: recombinant; tags: N-terminal GST; dsDNA, one strand shown
Sequence of ETV5 (P41161 whole entry): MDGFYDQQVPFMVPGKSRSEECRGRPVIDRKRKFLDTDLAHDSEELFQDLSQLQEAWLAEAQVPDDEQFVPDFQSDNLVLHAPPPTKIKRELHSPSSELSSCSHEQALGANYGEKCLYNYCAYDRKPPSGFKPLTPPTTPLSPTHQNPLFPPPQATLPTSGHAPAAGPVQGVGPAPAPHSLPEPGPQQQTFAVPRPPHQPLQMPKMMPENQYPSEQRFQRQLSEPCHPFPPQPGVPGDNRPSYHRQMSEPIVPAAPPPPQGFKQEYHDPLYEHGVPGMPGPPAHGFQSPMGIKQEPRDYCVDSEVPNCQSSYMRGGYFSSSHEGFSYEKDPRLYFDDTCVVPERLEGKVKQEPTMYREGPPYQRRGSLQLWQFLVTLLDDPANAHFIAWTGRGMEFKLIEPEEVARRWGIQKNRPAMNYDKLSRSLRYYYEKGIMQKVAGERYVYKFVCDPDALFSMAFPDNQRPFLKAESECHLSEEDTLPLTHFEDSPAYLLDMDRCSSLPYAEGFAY
Procedure, shortened: as §1

HSF1 = HSF1 (Homo sapiens, UniProt Q00613 1-529); conditions: protein: recombinant; tags: N-terminal GST; chain copies: 3; dsDNA, one strand shown
Sequence of HSF1 (Q00613 whole entry): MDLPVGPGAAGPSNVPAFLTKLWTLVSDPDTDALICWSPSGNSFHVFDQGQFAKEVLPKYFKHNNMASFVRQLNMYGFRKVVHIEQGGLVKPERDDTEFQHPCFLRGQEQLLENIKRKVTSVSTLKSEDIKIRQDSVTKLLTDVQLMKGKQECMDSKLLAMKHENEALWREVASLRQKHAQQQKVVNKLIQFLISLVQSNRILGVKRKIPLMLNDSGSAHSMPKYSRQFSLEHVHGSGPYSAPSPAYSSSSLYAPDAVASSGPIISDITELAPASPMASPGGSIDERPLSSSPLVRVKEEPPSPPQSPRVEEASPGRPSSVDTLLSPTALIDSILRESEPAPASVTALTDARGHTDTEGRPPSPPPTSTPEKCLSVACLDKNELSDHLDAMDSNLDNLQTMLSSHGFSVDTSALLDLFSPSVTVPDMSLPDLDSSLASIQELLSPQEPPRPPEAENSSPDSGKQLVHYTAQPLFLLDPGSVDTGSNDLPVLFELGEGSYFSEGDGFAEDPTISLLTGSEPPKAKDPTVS
Procedure, shortened: as §1

SPIC = molecular target: T2, SPIC (Homo sapiens, UniProt Q8N5J4 1-248); conditions: protein: recombinant; tags: N-terminal GST; dsDNA, one strand shown
T2 sequence: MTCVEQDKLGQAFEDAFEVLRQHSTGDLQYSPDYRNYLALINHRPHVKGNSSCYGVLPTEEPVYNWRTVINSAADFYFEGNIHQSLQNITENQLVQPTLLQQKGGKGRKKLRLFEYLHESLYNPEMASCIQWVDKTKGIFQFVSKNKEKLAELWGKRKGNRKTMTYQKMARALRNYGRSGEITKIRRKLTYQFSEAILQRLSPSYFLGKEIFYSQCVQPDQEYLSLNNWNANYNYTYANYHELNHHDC
Procedure, shortened: as §1

ELF4 = ELF4 (Homo sapiens, UniProt Q99607 1-663); conditions: protein: recombinant; tags: N-terminal GST; dsDNA, one strand shown
Sequence of ELF4 (Q99607 whole entry): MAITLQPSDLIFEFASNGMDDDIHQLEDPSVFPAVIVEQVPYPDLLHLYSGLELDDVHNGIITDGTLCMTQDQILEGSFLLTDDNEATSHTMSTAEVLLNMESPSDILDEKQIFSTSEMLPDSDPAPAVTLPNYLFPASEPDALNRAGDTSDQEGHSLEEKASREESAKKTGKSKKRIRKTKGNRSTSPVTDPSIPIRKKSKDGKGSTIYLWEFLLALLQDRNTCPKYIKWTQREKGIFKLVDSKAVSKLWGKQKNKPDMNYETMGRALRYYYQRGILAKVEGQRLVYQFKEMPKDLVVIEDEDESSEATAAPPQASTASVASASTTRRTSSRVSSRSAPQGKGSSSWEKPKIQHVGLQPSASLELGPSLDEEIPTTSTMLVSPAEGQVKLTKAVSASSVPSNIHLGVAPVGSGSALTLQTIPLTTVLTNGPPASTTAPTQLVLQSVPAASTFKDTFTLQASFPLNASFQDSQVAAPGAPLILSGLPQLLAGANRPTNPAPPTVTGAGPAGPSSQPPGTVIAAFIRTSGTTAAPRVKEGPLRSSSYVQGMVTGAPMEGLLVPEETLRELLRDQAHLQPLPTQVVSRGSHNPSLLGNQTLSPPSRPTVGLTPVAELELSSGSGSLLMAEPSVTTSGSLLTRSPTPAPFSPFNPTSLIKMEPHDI
Procedure, shortened: as §1

ELK4 = molecular target: T3, ELK4 (Homo sapiens, UniProt P28324-2 1-405); conditions: protein: recombinant; tags: N-terminal GST; dsDNA, one strand shown
T3 sequence: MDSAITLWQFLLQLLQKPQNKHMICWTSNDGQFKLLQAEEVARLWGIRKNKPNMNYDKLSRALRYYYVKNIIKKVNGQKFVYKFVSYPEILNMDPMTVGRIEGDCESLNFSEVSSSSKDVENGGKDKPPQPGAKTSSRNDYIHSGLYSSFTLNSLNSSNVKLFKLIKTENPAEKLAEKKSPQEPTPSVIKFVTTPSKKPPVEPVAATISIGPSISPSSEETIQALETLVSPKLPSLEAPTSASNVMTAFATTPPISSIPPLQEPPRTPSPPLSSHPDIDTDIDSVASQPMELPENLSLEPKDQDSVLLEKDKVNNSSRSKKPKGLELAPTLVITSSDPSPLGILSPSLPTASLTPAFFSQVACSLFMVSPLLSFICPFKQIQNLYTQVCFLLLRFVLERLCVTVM
Procedure, shortened: as §1

ETV2 = molecular target: T4, ETV2 (Homo sapiens, UniProt O00321 1-342); conditions: protein: recombinant; tags: N-terminal GST; dsDNA, one strand shown
T4 sequence: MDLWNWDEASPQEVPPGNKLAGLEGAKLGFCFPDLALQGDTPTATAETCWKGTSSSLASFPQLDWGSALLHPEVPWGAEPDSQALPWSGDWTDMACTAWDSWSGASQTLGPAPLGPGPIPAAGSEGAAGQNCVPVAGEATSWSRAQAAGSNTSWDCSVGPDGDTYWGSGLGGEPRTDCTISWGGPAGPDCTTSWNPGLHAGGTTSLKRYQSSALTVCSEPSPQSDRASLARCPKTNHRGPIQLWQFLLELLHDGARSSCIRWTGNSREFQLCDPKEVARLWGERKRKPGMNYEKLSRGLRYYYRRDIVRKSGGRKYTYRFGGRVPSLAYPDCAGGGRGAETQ
Procedure, shortened: as §1

ELF3 = molecular target: T5, ELF3 (Homo sapiens, UniProt P78545 1-371); conditions: protein: recombinant; tags: N-terminal GST; dsDNA, one strand shown
T5 sequence: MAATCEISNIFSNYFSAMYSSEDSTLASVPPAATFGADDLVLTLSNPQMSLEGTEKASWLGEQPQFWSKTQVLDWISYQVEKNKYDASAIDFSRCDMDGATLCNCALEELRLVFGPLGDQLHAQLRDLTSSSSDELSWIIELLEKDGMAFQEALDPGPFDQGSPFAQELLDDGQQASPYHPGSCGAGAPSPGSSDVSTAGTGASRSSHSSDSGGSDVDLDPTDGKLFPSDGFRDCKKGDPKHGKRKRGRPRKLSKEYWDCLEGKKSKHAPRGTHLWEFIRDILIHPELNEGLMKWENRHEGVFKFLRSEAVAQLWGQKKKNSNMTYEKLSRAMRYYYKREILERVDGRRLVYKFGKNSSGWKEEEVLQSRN
Procedure, shortened: as §1

ETV1 = ETV1 (Homo sapiens, UniProt P50549 1-477); conditions: protein: recombinant; tags: N-terminal GST; dsDNA, one strand shown
Sequence of ETV1 (P50549 whole entry): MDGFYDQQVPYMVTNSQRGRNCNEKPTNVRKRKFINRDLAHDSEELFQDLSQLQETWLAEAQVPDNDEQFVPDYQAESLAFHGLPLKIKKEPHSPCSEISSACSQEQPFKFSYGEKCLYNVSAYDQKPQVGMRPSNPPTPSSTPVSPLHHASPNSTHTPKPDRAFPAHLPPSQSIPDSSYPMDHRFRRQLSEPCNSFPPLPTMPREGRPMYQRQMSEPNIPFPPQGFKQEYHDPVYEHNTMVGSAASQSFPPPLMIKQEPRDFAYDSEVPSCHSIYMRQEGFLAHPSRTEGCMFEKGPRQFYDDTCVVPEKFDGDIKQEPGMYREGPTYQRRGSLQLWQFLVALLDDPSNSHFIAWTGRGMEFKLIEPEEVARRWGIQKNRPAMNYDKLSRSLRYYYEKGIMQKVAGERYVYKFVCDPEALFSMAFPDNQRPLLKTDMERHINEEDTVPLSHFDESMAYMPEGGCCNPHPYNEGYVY
Procedure, shortened: as §1

ERF = molecular target: T6, ERF (Homo sapiens, UniProt P50548 1-548); conditions: protein: recombinant; tags: N-terminal GST; dsDNA, one strand shown
T6 sequence: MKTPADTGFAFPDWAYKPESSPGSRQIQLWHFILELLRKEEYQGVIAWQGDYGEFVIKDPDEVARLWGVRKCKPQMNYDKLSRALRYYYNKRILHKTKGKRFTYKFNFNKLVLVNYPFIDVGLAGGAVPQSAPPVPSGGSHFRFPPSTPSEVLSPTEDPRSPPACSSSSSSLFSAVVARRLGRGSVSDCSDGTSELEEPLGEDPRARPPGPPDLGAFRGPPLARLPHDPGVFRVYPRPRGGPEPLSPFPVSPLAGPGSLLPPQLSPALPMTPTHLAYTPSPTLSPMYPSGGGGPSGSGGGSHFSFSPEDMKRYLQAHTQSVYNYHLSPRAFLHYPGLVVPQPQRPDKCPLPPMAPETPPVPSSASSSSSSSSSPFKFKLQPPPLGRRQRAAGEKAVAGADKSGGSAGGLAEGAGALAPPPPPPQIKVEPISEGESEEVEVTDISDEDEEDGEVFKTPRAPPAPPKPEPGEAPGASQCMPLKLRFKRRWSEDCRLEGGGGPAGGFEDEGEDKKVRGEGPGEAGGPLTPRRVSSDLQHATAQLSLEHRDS
Procedure, shortened: as §1

ETV3L = molecular target: T7, ETV3L (Homo sapiens, UniProt Q6ZN32 1-361); conditions: protein: recombinant; tags: N-terminal GST; dsDNA, one strand shown
T7 sequence: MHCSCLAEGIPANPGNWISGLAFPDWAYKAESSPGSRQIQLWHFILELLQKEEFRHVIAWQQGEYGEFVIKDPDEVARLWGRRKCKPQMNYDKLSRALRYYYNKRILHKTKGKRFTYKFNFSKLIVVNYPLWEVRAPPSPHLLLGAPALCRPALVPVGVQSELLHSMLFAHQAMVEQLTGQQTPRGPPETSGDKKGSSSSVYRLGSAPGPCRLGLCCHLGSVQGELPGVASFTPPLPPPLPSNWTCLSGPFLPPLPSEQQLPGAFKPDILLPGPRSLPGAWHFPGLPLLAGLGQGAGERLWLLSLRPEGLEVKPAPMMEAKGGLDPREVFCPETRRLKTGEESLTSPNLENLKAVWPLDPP
Procedure, shortened: as §1

ETS2 = molecular target: T8, ETS2 (Homo sapiens, UniProt P15036 1-469); conditions: protein: recombinant; tags: N-terminal GST; dsDNA, one strand shown
T8 sequence: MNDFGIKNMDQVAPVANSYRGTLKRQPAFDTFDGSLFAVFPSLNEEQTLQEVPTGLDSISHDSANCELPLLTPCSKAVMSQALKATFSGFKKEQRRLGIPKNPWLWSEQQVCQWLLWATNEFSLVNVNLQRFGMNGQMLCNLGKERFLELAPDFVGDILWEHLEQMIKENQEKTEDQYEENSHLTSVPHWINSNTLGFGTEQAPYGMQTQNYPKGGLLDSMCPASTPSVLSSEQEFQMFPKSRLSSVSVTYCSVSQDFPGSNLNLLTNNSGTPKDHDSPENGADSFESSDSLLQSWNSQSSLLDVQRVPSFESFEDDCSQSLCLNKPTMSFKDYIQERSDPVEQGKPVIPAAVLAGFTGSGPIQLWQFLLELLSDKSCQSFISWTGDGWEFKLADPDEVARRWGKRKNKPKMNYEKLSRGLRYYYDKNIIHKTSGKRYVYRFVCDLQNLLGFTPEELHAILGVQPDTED
Procedure, shortened: as §1

SPDEF = molecular target: T9, SPDEF (Homo sapiens, UniProt O95238 1-335); conditions: protein: recombinant; tags: N-terminal GST; dsDNA, one strand shown
T9 sequence: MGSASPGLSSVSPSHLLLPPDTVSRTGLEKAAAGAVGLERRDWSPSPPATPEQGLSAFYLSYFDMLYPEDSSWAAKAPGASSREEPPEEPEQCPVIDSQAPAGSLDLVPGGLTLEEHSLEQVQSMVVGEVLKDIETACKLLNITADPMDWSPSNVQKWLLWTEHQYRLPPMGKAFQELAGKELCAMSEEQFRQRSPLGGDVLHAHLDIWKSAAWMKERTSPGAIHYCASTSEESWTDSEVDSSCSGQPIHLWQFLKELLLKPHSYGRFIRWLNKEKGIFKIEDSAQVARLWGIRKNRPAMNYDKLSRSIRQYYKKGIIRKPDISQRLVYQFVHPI
Procedure, shortened: as §1

ETV7 = molecular target: T10, ETV7 (Homo sapiens, UniProt Q9Y603 1-341); conditions: protein: recombinant; tags: N-terminal GST; dsDNA, one strand shown
T10 sequence: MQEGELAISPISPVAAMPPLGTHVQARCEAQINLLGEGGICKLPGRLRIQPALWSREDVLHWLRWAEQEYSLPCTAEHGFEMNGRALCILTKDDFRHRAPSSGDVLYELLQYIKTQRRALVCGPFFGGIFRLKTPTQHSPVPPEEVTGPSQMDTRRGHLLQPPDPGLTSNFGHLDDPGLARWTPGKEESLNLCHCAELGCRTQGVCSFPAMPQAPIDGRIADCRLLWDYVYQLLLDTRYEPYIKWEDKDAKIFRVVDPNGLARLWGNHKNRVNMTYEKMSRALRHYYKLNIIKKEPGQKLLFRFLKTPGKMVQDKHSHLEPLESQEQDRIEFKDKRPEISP
Procedure, shortened: as §1

ETV6 = ETV6 (Homo sapiens, UniProt P41212 1-452); conditions: protein: recombinant; tags: N-terminal GST; dsDNA, one strand shown
Sequence of ETV6 (P41212 whole entry): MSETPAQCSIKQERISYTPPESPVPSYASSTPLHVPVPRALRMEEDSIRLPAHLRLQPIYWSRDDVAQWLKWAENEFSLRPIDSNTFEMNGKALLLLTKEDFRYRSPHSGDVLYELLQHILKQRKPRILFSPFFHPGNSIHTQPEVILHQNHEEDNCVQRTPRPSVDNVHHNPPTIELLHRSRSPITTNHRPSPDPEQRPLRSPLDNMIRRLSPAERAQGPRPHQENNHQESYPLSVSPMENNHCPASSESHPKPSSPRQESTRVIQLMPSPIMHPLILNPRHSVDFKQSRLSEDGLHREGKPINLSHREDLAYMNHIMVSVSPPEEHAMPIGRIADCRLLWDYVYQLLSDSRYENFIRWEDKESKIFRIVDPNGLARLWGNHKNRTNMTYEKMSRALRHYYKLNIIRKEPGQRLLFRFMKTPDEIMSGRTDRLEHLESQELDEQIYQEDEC
Procedure, shortened: as §1

Q: Which results are given for CTCGGT?
A: binding signal (FEV): 1.01 fold enrichment (6-mer frequency, TF over GST control); binding signal (ETV5): 1.1 fold enrichment (6-mer frequency, TF over GST control); binding signal (HSF1): 1.04 fold enrichment (6-mer frequency, TF over GST control); binding signal (SPIC): 1.06 fold enrichment (6-mer frequency, TF over GST control); binding signal (ELF4): 1.09 fold enrichment (6-mer frequency, TF over GST control); binding signal (ELK4): 1.12 fold enrichment (6-mer frequency, TF over GST control); binding signal (ETV2): 1.19 fold enrichment (6-mer frequency, TF over GST control); binding signal (ELF3): 1.16 fold enrichment (6-mer frequency, TF over GST control); binding signal (ETV1): 1.15 fold enrichment (6-mer frequency, TF over GST control); binding signal (ERF): 1.14 fold enrichment (6-mer frequency, TF over GST control); binding signal (ETV3L): 1.12 fold enrichment (6-mer frequency, TF over GST control); binding signal (ETS2): 1.11 fold enrichment (6-mer frequency, TF over GST control); binding signal (SPDEF): 1.02 fold enrichment (6-mer frequency, TF over GST control); binding signal (ETV7): 1.05 fold enrichment (6-mer frequency, TF over GST control); binding signal (ETV6): 1.08 fold enrichment (6-mer frequency, TF over GST control)

— publication PMC7862700, “An all-to-all approach to the identification of sequence-specific readers for epigenetic DNA modifications on cytosine”
